Assay results: the supplement of paper PMC12067093, “Discovery and optimisation of a covalent ligand for TRIM25 and its application to targeted protein ubiquitination” (Chemical Science, 2025)
The full data set covers some 21,000 targets. This sample favours those with the largest changes.

These targets were tested with Cc1cc(ccc1-c1ccccc1)C(=O)N1CCCN(CC1)C(=O)CCl [compound 10] (assay: probe-labelled cysteine peptide fold change vs DMSO (competition) (log2 fold change); higher = less target engagement (more negative = stronger competition)). Details: 10 µM; THP-1; incubation time: 4 h.
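Further: competitive profiling in live THP-1 cells: cysteine peptides tagged with an iodoacetamide desthiobiotin (IA-DTB) probe, intensity after compound treatment relative to DMSO-treated cells.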

Chain of UniProt P49736 (P49736 whole entry, looked up): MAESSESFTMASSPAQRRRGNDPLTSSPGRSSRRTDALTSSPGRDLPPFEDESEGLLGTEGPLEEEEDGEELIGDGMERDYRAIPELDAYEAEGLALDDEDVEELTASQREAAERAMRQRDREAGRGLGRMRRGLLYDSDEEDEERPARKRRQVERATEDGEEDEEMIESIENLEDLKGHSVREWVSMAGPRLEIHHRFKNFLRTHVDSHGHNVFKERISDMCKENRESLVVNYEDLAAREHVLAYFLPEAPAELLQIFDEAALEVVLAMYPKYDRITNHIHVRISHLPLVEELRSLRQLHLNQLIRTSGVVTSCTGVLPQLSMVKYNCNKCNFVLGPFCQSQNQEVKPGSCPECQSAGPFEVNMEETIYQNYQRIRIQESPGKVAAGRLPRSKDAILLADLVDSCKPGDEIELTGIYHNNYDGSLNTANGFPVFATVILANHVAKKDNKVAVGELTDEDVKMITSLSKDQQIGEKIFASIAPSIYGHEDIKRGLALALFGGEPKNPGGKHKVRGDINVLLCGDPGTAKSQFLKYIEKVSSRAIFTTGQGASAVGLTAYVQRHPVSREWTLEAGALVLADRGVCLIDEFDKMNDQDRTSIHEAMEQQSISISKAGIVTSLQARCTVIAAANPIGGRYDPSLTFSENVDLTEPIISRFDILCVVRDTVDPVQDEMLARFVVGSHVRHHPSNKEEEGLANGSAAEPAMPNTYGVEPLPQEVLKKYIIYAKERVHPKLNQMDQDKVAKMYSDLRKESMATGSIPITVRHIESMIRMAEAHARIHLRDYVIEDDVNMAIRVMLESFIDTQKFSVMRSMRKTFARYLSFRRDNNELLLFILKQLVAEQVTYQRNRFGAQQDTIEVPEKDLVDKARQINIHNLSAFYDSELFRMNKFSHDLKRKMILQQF
Chain of UniProt Q9BU76 (Q9BU76 whole entry, looked up): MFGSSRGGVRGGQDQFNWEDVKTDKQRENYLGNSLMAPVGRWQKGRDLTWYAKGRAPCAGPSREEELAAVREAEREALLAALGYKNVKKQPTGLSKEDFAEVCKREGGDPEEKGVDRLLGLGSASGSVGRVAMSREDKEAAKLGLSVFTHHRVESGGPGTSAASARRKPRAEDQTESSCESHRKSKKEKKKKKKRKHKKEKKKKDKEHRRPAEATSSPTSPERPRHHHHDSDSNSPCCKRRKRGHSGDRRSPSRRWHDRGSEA
Chain of UniProt Q9Y333 (Q9Y333 whole entry, looked up): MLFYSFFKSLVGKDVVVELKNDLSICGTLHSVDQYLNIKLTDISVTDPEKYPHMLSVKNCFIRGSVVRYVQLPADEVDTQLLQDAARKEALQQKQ
Chain of UniProt Q9BTC8 (Q9BTC8 whole entry, looked up): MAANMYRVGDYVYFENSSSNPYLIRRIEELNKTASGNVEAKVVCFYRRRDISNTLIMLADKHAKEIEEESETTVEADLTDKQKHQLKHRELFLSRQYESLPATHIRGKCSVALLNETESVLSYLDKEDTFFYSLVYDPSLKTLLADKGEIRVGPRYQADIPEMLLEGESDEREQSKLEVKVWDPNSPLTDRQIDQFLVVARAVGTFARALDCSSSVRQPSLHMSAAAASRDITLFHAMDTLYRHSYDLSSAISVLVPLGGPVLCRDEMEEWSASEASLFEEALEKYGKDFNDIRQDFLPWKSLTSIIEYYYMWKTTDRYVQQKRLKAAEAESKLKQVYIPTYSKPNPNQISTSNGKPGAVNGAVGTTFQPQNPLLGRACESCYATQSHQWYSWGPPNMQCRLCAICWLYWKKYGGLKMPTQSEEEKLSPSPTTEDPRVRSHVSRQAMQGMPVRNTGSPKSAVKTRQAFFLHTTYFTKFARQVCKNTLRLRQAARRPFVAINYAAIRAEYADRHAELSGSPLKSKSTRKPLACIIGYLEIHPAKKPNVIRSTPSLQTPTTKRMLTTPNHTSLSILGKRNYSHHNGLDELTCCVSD
Chain of UniProt P17931 (P17931 whole entry): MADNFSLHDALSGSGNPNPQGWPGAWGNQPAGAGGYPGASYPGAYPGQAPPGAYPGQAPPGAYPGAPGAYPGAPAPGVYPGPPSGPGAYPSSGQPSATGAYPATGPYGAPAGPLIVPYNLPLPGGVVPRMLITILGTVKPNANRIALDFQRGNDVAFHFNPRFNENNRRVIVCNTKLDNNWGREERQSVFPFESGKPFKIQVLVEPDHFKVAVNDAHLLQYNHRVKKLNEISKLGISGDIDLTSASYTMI
Chain of UniProt P49916 (P49916 whole entry, looked up): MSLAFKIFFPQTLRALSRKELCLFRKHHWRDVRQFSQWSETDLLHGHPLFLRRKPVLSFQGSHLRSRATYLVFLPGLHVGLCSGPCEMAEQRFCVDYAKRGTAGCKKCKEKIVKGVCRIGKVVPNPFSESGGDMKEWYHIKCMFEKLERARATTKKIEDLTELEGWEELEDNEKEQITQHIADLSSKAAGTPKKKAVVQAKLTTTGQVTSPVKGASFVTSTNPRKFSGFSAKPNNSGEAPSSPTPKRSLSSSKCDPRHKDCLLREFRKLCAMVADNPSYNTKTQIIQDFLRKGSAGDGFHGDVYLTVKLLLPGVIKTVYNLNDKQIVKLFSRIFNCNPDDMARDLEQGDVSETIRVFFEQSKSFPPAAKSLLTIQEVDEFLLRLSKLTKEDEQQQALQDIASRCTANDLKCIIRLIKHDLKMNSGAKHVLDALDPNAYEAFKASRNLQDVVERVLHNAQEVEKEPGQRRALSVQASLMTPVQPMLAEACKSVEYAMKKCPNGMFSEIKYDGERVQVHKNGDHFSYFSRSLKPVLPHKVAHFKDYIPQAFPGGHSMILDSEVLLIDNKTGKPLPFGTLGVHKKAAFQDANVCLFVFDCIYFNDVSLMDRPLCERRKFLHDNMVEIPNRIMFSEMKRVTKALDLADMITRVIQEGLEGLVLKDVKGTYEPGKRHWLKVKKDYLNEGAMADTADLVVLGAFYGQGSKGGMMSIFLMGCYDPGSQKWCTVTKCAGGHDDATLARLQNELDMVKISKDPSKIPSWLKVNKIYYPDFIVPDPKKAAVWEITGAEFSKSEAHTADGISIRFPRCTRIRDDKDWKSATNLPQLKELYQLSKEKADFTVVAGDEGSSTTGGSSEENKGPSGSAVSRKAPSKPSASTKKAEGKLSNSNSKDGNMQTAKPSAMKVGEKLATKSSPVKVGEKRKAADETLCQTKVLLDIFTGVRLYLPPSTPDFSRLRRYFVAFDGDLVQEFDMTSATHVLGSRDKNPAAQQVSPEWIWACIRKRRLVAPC
Chain of UniProt O75427 (O75427 whole entry, looked up): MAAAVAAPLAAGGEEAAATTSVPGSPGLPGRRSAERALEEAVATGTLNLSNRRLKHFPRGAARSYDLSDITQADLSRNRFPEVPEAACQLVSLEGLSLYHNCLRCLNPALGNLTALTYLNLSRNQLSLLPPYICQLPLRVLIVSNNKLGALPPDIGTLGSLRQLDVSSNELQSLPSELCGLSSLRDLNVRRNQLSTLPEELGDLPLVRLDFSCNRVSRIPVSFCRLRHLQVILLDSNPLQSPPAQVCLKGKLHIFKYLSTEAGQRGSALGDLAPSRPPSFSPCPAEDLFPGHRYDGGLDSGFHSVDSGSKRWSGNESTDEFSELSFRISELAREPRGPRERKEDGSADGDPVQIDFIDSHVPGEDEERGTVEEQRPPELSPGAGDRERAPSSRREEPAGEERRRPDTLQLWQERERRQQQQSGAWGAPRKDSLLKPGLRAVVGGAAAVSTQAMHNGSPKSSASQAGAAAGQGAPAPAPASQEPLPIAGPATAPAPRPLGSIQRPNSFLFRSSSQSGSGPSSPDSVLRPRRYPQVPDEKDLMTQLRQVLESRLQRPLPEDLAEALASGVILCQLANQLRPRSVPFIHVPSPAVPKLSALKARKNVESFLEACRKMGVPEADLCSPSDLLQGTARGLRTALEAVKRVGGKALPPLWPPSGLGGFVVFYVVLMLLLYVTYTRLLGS
Chain of UniProt Q6UB35 (Q6UB35 whole entry, looked up): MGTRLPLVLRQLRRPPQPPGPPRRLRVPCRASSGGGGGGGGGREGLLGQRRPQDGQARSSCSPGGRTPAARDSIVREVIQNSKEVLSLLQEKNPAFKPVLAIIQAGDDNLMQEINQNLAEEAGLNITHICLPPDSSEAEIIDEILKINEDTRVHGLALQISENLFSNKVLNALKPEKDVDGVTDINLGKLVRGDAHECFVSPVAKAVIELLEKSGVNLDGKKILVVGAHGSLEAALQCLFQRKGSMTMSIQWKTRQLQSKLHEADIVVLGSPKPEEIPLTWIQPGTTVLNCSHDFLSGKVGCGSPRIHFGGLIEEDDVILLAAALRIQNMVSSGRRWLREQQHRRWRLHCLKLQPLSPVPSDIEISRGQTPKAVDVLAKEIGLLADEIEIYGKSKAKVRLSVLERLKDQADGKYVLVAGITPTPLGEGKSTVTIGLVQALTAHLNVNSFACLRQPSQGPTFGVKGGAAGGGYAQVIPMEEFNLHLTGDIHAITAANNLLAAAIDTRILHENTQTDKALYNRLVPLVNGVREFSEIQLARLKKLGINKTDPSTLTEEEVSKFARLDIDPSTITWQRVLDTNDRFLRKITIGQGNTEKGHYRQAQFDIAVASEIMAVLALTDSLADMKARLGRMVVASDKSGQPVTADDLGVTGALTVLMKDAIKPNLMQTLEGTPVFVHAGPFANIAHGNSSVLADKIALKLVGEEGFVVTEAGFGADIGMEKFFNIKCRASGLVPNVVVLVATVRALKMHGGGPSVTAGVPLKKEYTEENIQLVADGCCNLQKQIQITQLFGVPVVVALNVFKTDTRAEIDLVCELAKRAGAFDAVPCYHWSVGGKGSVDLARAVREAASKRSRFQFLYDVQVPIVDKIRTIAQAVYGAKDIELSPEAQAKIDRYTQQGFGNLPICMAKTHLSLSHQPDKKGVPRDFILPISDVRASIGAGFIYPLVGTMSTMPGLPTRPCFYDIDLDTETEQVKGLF

| Target | probe-labelled cysteine peptide fold change |
| --- | --- |
| MFSD14A_Q96MC6_465_HCGSHSHPHNTQAPGEAK (UniProt Q96MC6) | -0.39 |
| LRCH4_O75427_283_GSALGDLAPSRPPSFSPCPAEDLFPGHR (UniProt O75427) | -1.16 |
| MRPS31_Q92665_356_HFMELVTCGLSK (UniProt Q92665) | 0.0457 |
| LGALS3_P17931_173_VIVCNTK (UniProt P17931) | 0.0884 |
| MYH9_P35579_789_ITDVIIGFQACCR (UniProt P35579) | -0.109 |
| MICALL1_Q8N3F8_597_GSSGPQPAKPCSGATPTPLLLVGDR (UniProt Q8N3F8) | -0.17 |
| LYST_Q99698_2223_SEDDSPGDESCPR (UniProt Q99698) | -0.367 |
| LIMS1_P48059_281_AWCVNCFACSTCNTK (UniProt P48059) | 0.00276 |
| MPI_P34949_289_GDCVECMACSDNTVR (UniProt P34949) | 0.0622 |
| MMTAG2_Q9BU76_103_EDFAEVCKR (UniProt Q9BU76) | -0.168 |
| MED13_Q9UHV7_681_NQCLSAIASDAEQEPK (UniProt Q9UHV7) | 0.327 |
| MRPL53_Q96EL3_21_VQFCPFEK (UniProt Q96EL3) | 0.0106 |
| MMP14_P50281_574_RLLYCQR (UniProt P50281) | -0.276 |
| MKI67_P46013_643_SQHDILQMICSK (UniProt P46013) | -0.612 |
| MYCBP2_O75592_3263_QAHPGCGR (UniProt O75592) | 0.0855 |
| LRPPRC_P42704_380_EDGPSVFGSFFLQHCVTMNTPVEK (UniProt P42704) | 0.0471 |
| LSM2_Q9Y333_26_NDLSICGTLHSVDQYLNIK (UniProt Q9Y333) | 0.109 |
| MARS_P56192_38_AEVLISTVGPEDCVVPFLTRPK (UniProt P56192) | -0.0722 |
| MCM4_P33991_328_IAEPSVCGR (UniProt P33991) | 0.0169 |

| Target | probe-labelled cysteine peptide fold change |
| --- | --- |
| MTA3_Q9BTC8_109_CSVALLNETESVLSYLDK (UniProt Q9BTC8) | 0.791 |
| MRPL37_Q9BZE1_104_DQACYIFHHR (UniProt Q9BZE1) | 0.0327 |
| MSTO1_Q9BUK6_232_LHFYVEECDYLQGFQILCDLHDGFSGVGAK (UniProt Q9BUK6) | 0.444 |
| MYADM_Q96S97_279_SRDVSCSR (UniProt Q96S97) | 1.07 |
| MIB1_Q86YT6_103_CAECTNYDLCTVCYHGDK (UniProt Q86YT6) | 0.0824 |
| LIG3_P49916_929_KAADETLCQTK (UniProt P49916) | -0.152 |
| MYD88_Q99836_168_FDAFICYCPSDIQFVQEMIR (UniProt Q99836) | 0.412 |
| MRC2_Q9UBG0_1234_TTSCDTK (UniProt Q9UBG0) | -0.27 |
| MRC2_Q9UBG0_187_IYGSEEDLCALPYHEVYTIQGNSHGKPCTIPFK (UniProt Q9UBG0) | -0.0343 |
| MYH9_P35579_671_CIIPNHEKK (UniProt P35579) | -0.188 |
| LIMS1_P48059_193_MGVPICGACR (UniProt P48059) | -0.104 |
| MCM2_P49736_223_ISDMCK (UniProt P49736) | -0.124 |
| MAK16_Q9BXY0_39_NEYSLTGLCNR (UniProt Q9BXY0) | 0.173 |
| MYBBP1A_Q9BQG0_623_SPAESCDLLGDIQTCIR (UniProt Q9BQG0) | -0.0385 |
| MTMR3_Q13615_473_CPVFLQWLDCVHQLQR (UniProt Q13615) | -0.0651 |
| LIMS1_P48059_240+252_GLAYCETHYNQLFGDVCFHCNR (UniProt P48059) | 0.0277 |
| MSTO1_Q9BUK6_347_LCSSPVSMVHLADMLSFCGK (UniProt Q9BUK6) | 0.0999 |
| LILRB4_Q8NHJ6_330_SSPAADVQGENFCAAVK (UniProt Q8NHJ6) | -0.385 |
| MTHFD1L_Q6UB35_906_YTQQGFGNLPICMAK (UniProt Q6UB35) | -0.063 |

Same assay, conditions: 50 µM; THP-1; incubation time: 4 h

| Target | probe-labelled cysteine peptide fold change |
| --- | --- |
| MFSD14A_Q96MC6_465_HCGSHSHPHNTQAPGEAK (UniProt Q96MC6) | -1.11 |
| LRCH4_O75427_283_GSALGDLAPSRPPSFSPCPAEDLFPGHR (UniProt O75427) | -1.33 |
| MRPS31_Q92665_356_HFMELVTCGLSK (UniProt Q92665) | -0.112 |
| LGALS3_P17931_173_VIVCNTK (UniProt P17931) | -0.00184 |
| MYH9_P35579_789_ITDVIIGFQACCR (UniProt P35579) | -0.0345 |
| MICALL1_Q8N3F8_597_GSSGPQPAKPCSGATPTPLLLVGDR (UniProt Q8N3F8) | -0.459 |
| LYST_Q99698_2223_SEDDSPGDESCPR (UniProt Q99698) | -1.41 |
| LIMS1_P48059_281_AWCVNCFACSTCNTK (UniProt P48059) | 0.175 |
| MPI_P34949_289_GDCVECMACSDNTVR (UniProt P34949) | -0.0489 |
| MMTAG2_Q9BU76_103_EDFAEVCKR (UniProt Q9BU76) | -0.321 |
| MED13_Q9UHV7_681_NQCLSAIASDAEQEPK (UniProt Q9UHV7) | 0.0925 |
| MRPL53_Q96EL3_21_VQFCPFEK (UniProt Q96EL3) | -0.103 |
| MMP14_P50281_574_RLLYCQR (UniProt P50281) | -0.518 |
| MKI67_P46013_643_SQHDILQMICSK (UniProt P46013) | -2.28 |
| MYCBP2_O75592_3263_QAHPGCGR (UniProt O75592) | 0.00399 |
| LRPPRC_P42704_380_EDGPSVFGSFFLQHCVTMNTPVEK (UniProt P42704) | 0.322 |
| LSM2_Q9Y333_26_NDLSICGTLHSVDQYLNIK (UniProt Q9Y333) | 0.253 |
| MARS_P56192_38_AEVLISTVGPEDCVVPFLTRPK (UniProt P56192) | 0.0548 |
| MCM4_P33991_328_IAEPSVCGR (UniProt P33991) | -0.0125 |

| Target | probe-labelled cysteine peptide fold change |
| --- | --- |
| MTA3_Q9BTC8_109_CSVALLNETESVLSYLDK (UniProt Q9BTC8) | 0.971 |
| MRPL37_Q9BZE1_104_DQACYIFHHR (UniProt Q9BZE1) | -0.253 |
| MSTO1_Q9BUK6_232_LHFYVEECDYLQGFQILCDLHDGFSGVGAK (UniProt Q9BUK6) | 1.33 |
| MYADM_Q96S97_279_SRDVSCSR (UniProt Q96S97) | 1.22 |
| MIB1_Q86YT6_103_CAECTNYDLCTVCYHGDK (UniProt Q86YT6) | -0.0966 |
| LIG3_P49916_929_KAADETLCQTK (UniProt P49916) | -1.24 |
| MYD88_Q99836_168_FDAFICYCPSDIQFVQEMIR (UniProt Q99836) | -1.05 |
| MRC2_Q9UBG0_1234_TTSCDTK (UniProt Q9UBG0) | -0.499 |
| MRC2_Q9UBG0_187_IYGSEEDLCALPYHEVYTIQGNSHGKPCTIPFK (UniProt Q9UBG0) | -0.784 |
| MYH9_P35579_671_CIIPNHEKK (UniProt P35579) | -1.18 |
| LIMS1_P48059_193_MGVPICGACR (UniProt P48059) | -0.269 |
| MCM2_P49736_223_ISDMCK (UniProt P49736) | -0.178 |
| MAK16_Q9BXY0_39_NEYSLTGLCNR (UniProt Q9BXY0) | -0.348 |
| MYBBP1A_Q9BQG0_623_SPAESCDLLGDIQTCIR (UniProt Q9BQG0) | -0.16 |
| MTMR3_Q13615_473_CPVFLQWLDCVHQLQR (UniProt Q13615) | 0.044 |
| LIMS1_P48059_240+252_GLAYCETHYNQLFGDVCFHCNR (UniProt P48059) | 0.118 |
| MSTO1_Q9BUK6_347_LCSSPVSMVHLADMLSFCGK (UniProt Q9BUK6) | 0.248 |
| LILRB4_Q8NHJ6_330_SSPAADVQGENFCAAVK (UniProt Q8NHJ6) | -0.214 |
| MTHFD1L_Q6UB35_906_YTQQGFGNLPICMAK (UniProt Q6UB35) | -0.0614 |
